From PubChem BioAssay (NCI)
About 83,000 compounds went through this panel and 20% of them were active in at least one assay; those are over-represented in the sample as a whole.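 Single-dose data. Exposure time 48 hours. Values below 10 considered active.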 Unmarked numbers belong to inactive results. Calls of active or inactive are those of the source.

How the values were obtained:
Experiment in all cases: NCI-60 one-dose screen, 48 h (100 = growth as untreated, 0 = no growth, -100 = all killed)
Details in all cases: 10 µM unless noted
DU-145 prostate = tested on: DU-145 prostate
K-562 leukemia = tested on: K-562 leukemia
MALME-3M melanoma = tested on: MALME-3M melanoma
MDA-MB-231 breast = tested on: MDA-MB-231 breast
RXF 393 renal = tested on: RXF 393 renal
SF-268 CNS = tested on: SF-268 CNS
SF-295 CNS = tested on: SF-295 CNS
SF-539 CNS = tested on: SF-539 CNS
UACC-257 melanoma = tested on: UACC-257 melanoma
M14 melanoma = tested on: M14 melanoma

SMILES | growth (DU-145 prostate) | growth (K-562 leukemia) | growth (MALME-3M melanoma) | growth (MDA-MB-231 breast) | growth (RXF 393 renal) | growth (SF-268 CNS) | growth (SF-295 CNS) | growth (SF-539 CNS) | growth (UACC-257 melanoma) | growth (M14 melanoma)
O=C(O)COc1ccc(-c2cssc2=S)cc1 | 120% | 115% | 97% | 110% | 107% | 105% | 97.3% | 96.3% | 94.5% | 105%
CCCC(=O)Oc1ccc(/C(=C(\C)c2ccccc2)c2ccc(OCCN(CC)CC)cc2)cc1 | 102% | 16% | 70.3% | 92.6% | 61.1% | 77.2% | 91.4% | 60.4% | 67.6% | 40.7%
Nc1nc(-c2ccccc2)c(CCCOc2ccc(NC(=O)CBr)cc2)c(=O)[nH]1 | 104% | 94.3% | 123% | 87.4% | 106% | 91.8% | 117% | 93.1% | 86.9% | 104%
COc1ccc(S(=O)(=O)n2cc(C(=O)C(=O)Nc3ccncc3)c3ccccc32)cc1F | 86.4% | 58.8% | 76.4% | 57.1% | 90.9% | 81.7% | 43.2% | 69.1% | 105% | 93.2%
C1=Cc2ccccc2N(c2nnc(-c3ccccc3)o2)c2ccccc21 | 105% | 67.8% | 109% | 85.5% | 91.1% | 91.7% | 92% | 103% | 111% | 100%
CC(C)(C)n1cc(-c2ccnc(NCCNS(=O)(=O)c3ccc(Cl)cc3)c2)c(-c2cccc(O)c2)n1 | 80.6% | 6.91% (active) | 64.4% | 56.6% | 64.3% | 54.7% | 54.4% | 68.1% | 64.8% | 62.8%
COc1cc(-c2nn(C(=O)NS(=O)(=O)c3ccccc3)cc2-c2ccncc2)ccc1Cl | 91.8% | 101% | 87.3% | 70.5% | 63% | 58.6% | 85.1% | 74.8% | 89.1% | 78.4%
O=C1c2ccccc2-c2ccccc2C1(Cl)Cl | -90.6% (active) | -15.4% (active) | -99.4% (active) | -27.5% (active) | -95.6% (active) | -83.8% (active) | -91% (active) | -94.8% (active) | -93% (active) | -69.6% (active)
COc1ccc(/C=C2/C(=O)NC(SCC(=O)N3CCN(c4cc5c(cc4F)c(=O)c(C(=O)O)cn5C4CC4)CC3)=NC2N)cc1OC (stereo not given) | 104% | 107% | 108% | 106% | 109% | 96.8% | 93.9% | 101% | 108% | 106%
Cc1cc(N)n(S(=O)(=O)c2oc(-c3ccccc3)nc2C#N)n1 | 103% | 7.1% (active) | -49% (active) | 94.1% | 92.3% | 103% | 101% | 108% | 101% | 84.5%
COc1ccc(-c2cc(-c3ccccc3)nc(SCCCC(=O)NO)n2)cc1OC | 1.4% (active) | 3.02% (active) | -3.72% (active) | 6.56% (active) | -21.1% (active) | -19.2% (active) | -0.804% (active) | 14.8% | -18.2% (active) | -4.14% (active)
Cc1cc(N/N=C/c2nc(-c3ccccc3)oc2C)c2cc(Br)ccc2n1 | 91.3% | 21.9% | 95.2% | 53.5% | 102% | 95% | 95% | 75.2% | 102% | 91.6%
CN1C(=O)N(C)C2C1NN=c1s/c(=C\C=C\c3ccccc3)c(=O)n12 (stereo not given) | 69.3% | 20.6% | 62.6% | 65% | 77.7% | 67.2% | 45.7% | 54.8% | 73.4% | 41.5%
CCN(CC)CCC(CNc1ccnc2cc(Cl)ccc12)c1ccc(Cl)cc1 (stereo not given) | 67.7% | -53.9% (active) | -83.1% (active) | -32.1% (active) | -90.4% (active) | -8.09% (active) | -75.4% (active) | -78.2% (active) | -79.4% (active) | -80.2% (active)
